Screens: PubChem, several laboratories
Hits are enriched below; roughly 2.3% of the tested compounds scored in any of these assays.
697 NFkB inh: inhibitors of PMA/ionomycin-induced NF-kB reporter, 697 cells, primary screen, B-cell NF-kB inhibitor project, cell-based, luminescence, uHTS | AID 435022, 2010 | 697 B-cell NF-kB luciferase reporter, 16 h | 330,000 compounds, 0.33% hits | inhibition, % at 4 µM; in the data active = inhibition above about 35%
Shn3 inh set2: reduction of Shn3 3'UTR firefly luciferase signal, primary screen, Schnurri-3 inhibitor project, cell-based, Clone20 osteoblasts, set 2. Clone20 osteoblast Shn3 3'UTR firefly luciferase, 24 h. AID 588674, 2011. 360,000 compounds, 0.52% hits. inhibition, % at 12.5 µM;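 active = mean inhibition of at least 75% with every replicate also reaching 75%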;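 note: 0% = median of neutral control wells and 100% = pilot-screen positive control compound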
EBV LMP1 NFkB: EBV LMP1-driven NF-kappaB luciferase reporter inhibitors, primary screen, cell-based, luminescence, single point | LMP1-induced NF-kappaB luciferase reporter cells | inhibition, % at 12.5 µM | 350,000 compounds, 0.69% hits | AID 504558, 2011; in the data active = inhibition above about 41%;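 note: 0% = neutral control wells and 100% = reference inhibitor control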
Jurkat NFkB inh: inhibitors of induced NF-kB luciferase reporter, primary screen, TCR NF-kB activation inhibitor project, cell-based, luminescence, uHTS. inhibition, % at 4 µM. Jurkat, PMA/ionomycin-induced NF-kB luciferase reporter. 330,000 compounds, 0.53% hits. AID 435003, 2010; in the data active = inhibition above about 50%
Gli-Sufu antag: Gli-Sufu pathway antagonists, primary screen, luciferase luminescence, Sufu-KO-LIGHT cells, uHTS. inhibition, % at 5 µM. Sufu-KO-LIGHT fibroblasts, Gli luciferase reporter luminescence. 340,000 compounds, 0.74% hits;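 active = inhibition above about 55%, limit read from the data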;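 note: 0% = DMSO-treated cells and 100% = wells with medium but no cells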
TRPM1 prom inh: inhibitors of MITF-dependent TRPM1 promoter reporter, primary screen, cell-based, SK-MEL-5, single point, luciferase. inhibition, % at 12.5 µM. SK-MEL-5 TRPM1 promoter luciferase, 24 h. 330,000 compounds, 0.83% hits. AID 488899, 2010;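 active = mean inhibition across replicates of 60% or more, whatever share of single replicates reaches that level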
Jurkat NFkB conf: PMA/ionomycin-induced NF-kB reporter inhibitors, Jurkat retest, confirmation, T-cell NF-kB inhibitor project, cell-based, luminescence, single concentration. shares compounds with Jurkat NFkB inh. Jurkat NF-kB luciferase, 16 h. inhibition, % at 4 µM. 2,700 compounds, 27% hits;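 active = inhibition reaching about 45% at 4 µM in either replicate, limit read from the data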;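 note: plate controls were PMA/ionomycin stimulated DMSO wells for no effect and unstimulated DMSO wells for full effect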
* hit, by the source's call; nt = no result given; ! = repeats disagree.

SMILES	697 NFkB inh	Shn3 inh set2	EBV LMP1 NFkB	Jurkat NFkB inh	Gli-Sufu antag	TRPM1 prom inh	Jurkat NFkB conf
COc1ccc(COC(=O)c2cc([N+](=O)[O-])ccc2N2CCOCC2)cc1F	-67.5	31.0	1.3	93.3*	41.1	66.1*	64.8*
Fc1ccccc1/C=N/NC(=S)Nc1ccc(Cl)cc1Cl	-29.0	-11.5	7.1	53.3*	-6.3	-6.4	-79.3
CC1CCN(c2ccc3c(c2)S(=O)(=O)c2ccccc2C3=O)CC1	-196.1	-70.3	-33.0	-211.2	-90.1	-88.1	-82.8
Cc1ccc(CSCC(=O)N2CCN(Cc3ccc4c(c3)OCO4)CC2)cc1	-9.4	10.1	0.3	-12.6	-22.8	17.8	nt
O=C(c1ccc(S(=O)(=O)N2CCCC2)cc1)N1CCCCCC1	17.3	8.4	-2.4	9.5	5.4	-0.6	nt
COC(=O)c1ccccc1NC1=C/C(=N\S(=O)(=O)c2cccs2)c2ccccc2C1=O	16.7	93.8*!	85.6*!	51.7*	-17.3	77.8*	65.5*
O=S(=O)(c1cccc(F)c1)N1CCC(CO)(Cc2cccc(F)c2)CC1	7.3	10.3	3.1	-2.1	11.4	19.7	nt
O=C(CNCc1ccccc1Cl)Nc1ccc2c(c1)OCCO2	-49.9	-107.8	-30.4	-89.7	-52.2	-84.3	nt
Cc1cc(C)c2sc(NC(=O)C3=COCCO3)nc2c1	-163.1	-90.5	-13.1	-170.4	-106.5	-36.3	10.4
NC(=O)[C@H]1CC2(CC(c3cccc(NC(=O)[C@H]4CCC(=O)N4)c3)=NO2)CN1C(=O)c1ccccc1 (some centres not stated)	-10.3	-28.4	-7.4	-4.2	-4.5	3.4	nt
CCOC(=O)c1cccc(NC(=O)c2cccs2)c1	-16.7	36.2	-2.9	-17.4	-5.4	-33.4	nt
COc1ccc(NC(=O)CSc2nnc(-c3cccc(O)c3)o2)cc1	26.3	-6.2	5.8	-33.0	5.2	-18.8	nt
CCOC(=O)N1CCC(N(CCOC)C(=O)Nc2ccc(CC)cc2)CC1	-3.0	12.1	-0.9	-1.3	0.0	-8.8	nt
Cn1nnc2cc(C(=O)N3CCSCC3)ccc21	-3.6	4.7	4.3	1.7	-0.9	0.4	nt
CCN(CC)c1ccc(/C=N/NC(=O)c2ccc3nc[nH]c3c2)c(O)c1	-17.6	92.1*	52.7*	54.5*	5.7	58.5	5.9
CCOc1ccc(N=Nc2ccc(O)c3ncccc23)cc1	-117.3	89.9*	5.5	89.3*	-13.6	70.0*	2.6
Cc1ncc(CO)c2cc(C(=O)Nc3cccc(F)c3)c(=Nc3cccc(C(N)=O)c3)oc12	-7.1	-15.2	-2.4	-13.4	3.8	9.1	nt
COc1cccc(-c2noc(-c3ccc4c(c3)OCO4)n2)c1	-197.5	-41.3	-2.4	-184.9	-88.0	-32.1	-102.3
Clc1cccc(C[n+]2cc(-c3ccccc3)n3c2CCC3)c1	-22.6	14.9	2.4	12.4	47.8	14.6	nt
CCN(CC)c1ccc(/C=N/NC(=O)c2nnn(-c3nonc3N)c2C(C)C)c(O)c1	-6.3	92.3*	63.5*	63.0*	91.5*	68.2*	50.4*
CN1C(C)(C)CC(=NO)CC1(C)C	nt	-8.9	-3.3	nt	2.7	1.3	nt
Cc1ccc(NC(=O)CN(C)C(=O)COC(=O)/C=C/c2cccs2)cc1	12.0	4.7	0.6	9.6	-0.5	7.1	nt
O=C1C(O)CCN1C1CCCCC1 (configuration not stated)	nt	4.6	2.2	nt	6.2	5.0	nt
C=C1CCN([C@@H](CC(C)C)C(=O)NN2CCOCC2)S(=O)(=O)c2ccccc21	-1.2	0.1	-5.0	11.3	-0.5	-3.6	nt
CCc1ccc(NC(=O)C[n+]2cc(-c3ccc(C)cc3)n3c2CCC3)cc1	1.5	nt	nt	17.1	5.3	nt	nt
SMILES	697 NFkB inh	Shn3 inh set2	EBV LMP1 NFkB	Jurkat NFkB inh	Gli-Sufu antag	TRPM1 prom inh	Jurkat NFkB conf
Cc1ccc(C(=O)c2cc([N+](=O)[O-])ccc2N2CCCCC2)cc1	31.6	5.9	-6.1	55.6*	48.1	29.7	53.3*
CCSc1nnc(NC(=O)CSc2nc(CC)nc3c2c(=O)n(C)c(=O)n3C)s1	0.5	3.4	3.5	-3.2	5.0	nt	nt
O=C(c1ccccc1)c1nn(-c2ccc(Cl)cc2)c(=O)cc1C(F)(F)F	-130.8	73.9	64.2*	98.5*	12.1	24.1	80.0*
COc1ccccc1C(=O)N1CCN(c2cccc(Cl)c2)CC1	-35.5	26.7	8.1	55.9*	10.2	26.0	33.2
O=C(N/C=C/c1ccccc1)c1ccccc1	-195.6	-89.0	-18.1	-176.1	nt	-112.5	14.8
Cc1ccc(NC(=O)CSc2nc3ccccc3c3nc4ccccc4n23)cc1	3.5	45.2	2.2	72.6*	46.5	23.0	39.0
O=C(OC(C(=O)NCc1ccc(F)cc1)c1ccccc1)c1ccco1 (configuration not stated)	11.6	-10.6	5.6	0.8	-5.7	-2.7	nt
COc1cc(C(=O)NCc2nnc(SCC(=O)Nc3ccc4c(c3)OCO4)o2)cc(OC)c1OC	0.5	-2.3	13.0	5.5	-9.7	1.5	nt
CCOc1ccc(NC(=O)C(C)Sc2nnc(C)n2C)cc1 (configuration not stated)	12.8	2.0	-9.8	5.6	-14.3	4.5	nt
CCOC(=O)N1CCN(C(=O)c2ccc3c(=O)n(Cc4ccc(Cl)cc4)c(=S)[nH]c3c2)CC1	-7.4	-0.7	4.0	-14.6	30.8	-7.4	nt
O=C(c1cc(-c2ccc(Cl)cc2Cl)on1)N1CCCCCC1	-179.7	-50.0	-25.8	-161.8	nt	-46.1	-132.2
Cc1ccc(NC(=O)c2ccc(C)cc2)cc1	-191.0	-60.8	-7.3	-155.8	-114.2	-31.7	-77.7
CCN(CC)c1nc2cc(OC)ccc2cc1C#N	13.2	18.2	-1.9	0.2	-25.9	9.1	nt
CCc1ccc(N/C(=N/c2nc(C)cc(C)n2)NC(C)=O)cc1	-1.5	16.4	7.2	8.4	18.1	-10.1	nt
CCCCCc1ccc(-c2cn(CCCOCc3ccccc3)nn2)cc1	19.0	22.4	7.3	-1.1	13.9	6.0	nt
O=[N+]([O-])c1ccc(Sc2ccc(Cl)c(Cl)c2)nc1	4.8	-17.8	-1.5	79.2*	-3.5	-26.2	38.9
CC(C)(C)[C@H](N)C(=O)N[C@H]1CCC2C3CC=C4C[C@@H](O)CC[C@]4(C)C3CC[C@@]21C (some centres not stated)	8.3	12.1	-95.2	61.4*	-2.6	76.1*	37.2
CC(C)NC(=O)c1ccccc1NC(=O)Cc1ccc(Cl)cc1	15.9	-7.3	-1.7	6.4	-9.1	6.0	nt
O=C(CSCc1ccccc1Cl)Nc1ccc2c(c1)OCCO2	-31.9	-110.1	-26.2	-161.7	4.7	-133.2	-89.4
COc1cccc(N2CCN(c3ccc([N+](=O)[O-])cn3)CC2)c1	-10.9	10.8	9.2	63.8*	5.7	15.2	19.4
CCOC(=O)N1CCN(S(=O)(=O)c2cc(OCC(=O)NC3CCCCC3)c(C)cc2Cl)CC1	-8.2	48.7	7.0	7.1	38.1	19.2	nt
